Measurements: PubChem BioAssay (NCI)
Where “and” joins values, the source holds several entries; their conditions need not be identical. Identical values can stand only once. This is part of a sample that, as a whole, favours compounds with a hit. Of some 83,000 tested, about 20% had one in any assay.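 Values shown are percent growth following 48 h exposure of cells in 96-well plates to a single concentration of compound; below 10 was considered active.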 Calls of active or inactive are those of the source.

Columns and labels:
Experiment in all cases: NCI-60 one-dose screen, 48 h (100 = growth as untreated, 0 = no growth, -100 = all killed)
Conditions in all cases: 10 µM unless noted
[1] = system: HCT-15 colon
[2] = system: HT29 colon
[3] = system: SNB-75 CNS
[4] = system: SNB-19 CNS
[5] = system: U251 CNS
[6] = system: PC-3 prostate
[7] = system: SK-MEL-5 melanoma
[8] = system: UACC-62 melanoma
[9] = system: LOX IMVI melanoma
[10] = system: SK-MEL-28 melanoma
[11] = system: SK-MEL-2 melanoma
[12] = system: EKVX NSCLC
[13] = system: SN12C renal
[14] = system: UO-31 renal
[15] = system: TK-10 renal
[16] = system: ACHN renal
[17] = system: CAKI-1 renal
[18] = system: A498 renal
[19] = system: CCRF-CEM leukemia
[20] = system: MOLT-4 leukemia

Row | SMILES | growth [1] | growth [2] | growth [3] | growth [4] | growth [5] | growth [6] | growth [7] | growth [8] | growth [9] | growth [10] | growth [11] | growth [12] | growth [13] | growth [14] | growth [15] | growth [16] | growth [17] | growth [18] | growth [19] | growth [20]
1 | COc1nc(=O)n(C2C=CC(=O)O2)cc1F (stereo not drawn) | 58.5% (inactive) | 55.8% (inactive) | 90.2% (inactive) | 97.8% (inactive) | 103% (inactive) | 110% (inactive) | 94.9% (inactive) | 59.7% (inactive) | 64.9% (inactive) | 96% (inactive) | 106% (inactive) | 78.4% (inactive) | 94.8% (inactive) | 56.3% (inactive) | 61.3% (inactive) | 31.7% (inactive) | 40.1% (inactive) | 97.9% (inactive) | 48.7% (inactive) | 33.5% (inactive)
2 | CC(=O)Nc1c(I)c(NC(C)=O)c(I)c(C(=O)O)c1I | 98.5% (inactive) and 131% (inactive) | 108% (inactive) and 118% (inactive) | 82% (inactive) and 124% (inactive) | 107% (inactive) | 102% (inactive) and 106% (inactive) | 88.2% (inactive) and 101% (inactive) | 103% (inactive) and 105% (inactive) | 105% (inactive) and 119% (inactive) | 95.8% (inactive) and 111% (inactive) | 115% (inactive) and 108% (inactive) | 111% (inactive) and 93.8% (inactive) | 102% (inactive) and 90.6% (inactive) | 102% (inactive) and 106% (inactive) | 76.3% (inactive) and 88.3% (inactive) | 120% (inactive) and 101% (inactive) | 96.9% (inactive) and 112% (inactive) | 89.8% (inactive) and 91.3% (inactive) | 107% (inactive) and 123% (inactive) | 95.9% (inactive) and 105% (inactive) | 96.9% (inactive) and 90.1% (inactive)
3 | Nn1c(-c2ccc(Cl)cc2)nc2c(-c3ccc(Cl)cc3)nc3ccc(Cl)cc3c2c1=O | 58.2% (inactive) | 7.88% (active) | -51.4% (active) | 28.2% (inactive) | -63.5% (active) | 36.6% (inactive) | 52.5% (inactive) | 30.3% (inactive) | 20.2% (inactive) | -67.2% (active) | 73.3% (inactive) | 6.86% (active) | -3.15% (active) | -24.9% (active) | 0.823% (active) | 4.66% (active) | 14.7% (inactive) | 21.3% (inactive) | – | 32.3% (inactive)
4 | CCCCCCCC/C=C\CCCCCCCCOc1ccccc1CC(=O)NCC[N+]1(C)CCOCC1 | 92.5% (inactive) | 44.9% (inactive) | 47.7% (inactive) | 32.8% (inactive) | 12.3% (inactive) | 21.7% (inactive) | 89.3% (inactive) | 68% (inactive) | 71.8% (inactive) | 93.8% (inactive) | 90.3% (inactive) | 92.1% (inactive) | 60.5% (inactive) | 96.2% (inactive) | 8.83% (active) | 85.5% (inactive) | 71.6% (inactive) | 95.2% (inactive) | – | 83.7% (inactive)
5 | COc1ccc(Nc2ncnc3ccc(-c4cncc(NS(C)(=O)=O)c4)cc23)cc1Cl | 63.3% (inactive) | 23.1% (inactive) | 26.7% (inactive) | 42.2% (inactive) | 12% (inactive) | 30% (inactive) | -60.5% (active) | 31.8% (inactive) | 15.7% (inactive) | 42.4% (inactive) | -4.48% (active) | 67.3% (inactive) | 38% (inactive) | 50.1% (inactive) | 18.2% (inactive) | 80.4% (inactive) | 79.8% (inactive) | 7.85% (active) | – | -27.6% (active)
6 | COc1ccc(-c2cc(=O)c3c(O)cc(O)cc3o2)cc1 | 103% (inactive) and 100% (inactive) | 110% (inactive) and 109% (inactive) | 99.1% (inactive) and 118% (inactive) | 105% (inactive) and 83.4% (inactive) | 92.9% (inactive) and 84% (inactive) | 94.9% (inactive) and 83.8% (inactive) | 104% (inactive) and 92.7% (inactive) | 104% (inactive) and 96.9% (inactive) | 82.8% (inactive) and 91.6% (inactive) | 113% (inactive) and 111% (inactive) | 116% (inactive) | 103% (inactive) | 102% (inactive) and 82% (inactive) | -74.8% (active) and 92.7% (inactive) | 119% (inactive) and 104% (inactive) | 97.5% (inactive) and 97.2% (inactive) | 108% (inactive) and 105% (inactive) | 97.5% (inactive) | – | 76.4% (inactive) and 85.6% (inactive)
7 | Cc1nc2sc(C(=O)Nc3cccc4ncccc34)c(N)c2cc1C(C)O (stereo not drawn) | 64.1% (inactive) | 52.8% (inactive) | 76.6% (inactive) | 67.8% (inactive) | 83.4% (inactive) | 72.9% (inactive) | 56.8% (inactive) | 42.9% (inactive) | 73.8% (inactive) | 67.3% (inactive) | 35.3% (inactive) | 88.4% (inactive) | 91.8% (inactive) | 81.5% (inactive) | 103% (inactive) | 93.4% (inactive) | – | 48.1% (inactive) | 54.4% (inactive) | 64% (inactive)
8 | CN1CCN(Cc2ccc(NC(=O)c3cccc(C#Cc4c(N)ncc5ccc(F)cc45)c3)cc2C(F)(F)F)CC1 | -77.9% (active) | -56.1% (active) | -92.4% (active) | -85.9% (active) | -67.9% (active) | -19.2% (active) | -83.1% (active) | -51.1% (active) | -97.9% (active) | -90.2% (active) | -49.9% (active) | -19.6% (active) | 5.02% (active) | -69.5% (active) | -70.9% (active) | -93.5% (active) | – | -78.9% (active) | -23.1% (active) | -61.4% (active)
9 | Nc1ncc(-c2ccc3ncnc(N4CCc5ccc(Cl)cc54)c3c2)cc1C(F)(F)F | 14.9% (inactive) | 9.27% (active) | -23.4% (active) | 32.7% (inactive) | 28.4% (inactive) | 15.4% (inactive) | 22.6% (inactive) | 10.5% (inactive) | 11.7% (inactive) | 28.7% (inactive) | 14.1% (inactive) | 6.87% (active) | 20.6% (inactive) | -12% (active) | -3.58% (active) | – | -9.77% (active) | -62.5% (active) | 21.6% (inactive) | 7.2% (active)
10 | Cc1ccc(Nc2nc(-c3cc(O)c(C)c(C)c3O)cs2)cc1 | 76.7% (inactive) | 112% (inactive) | 102% (inactive) | 110% (inactive) | 97.2% (inactive) | 71% (inactive) | 97.6% (inactive) | 92.7% (inactive) | 75.1% (inactive) | 115% (inactive) | 105% (inactive) | 97.4% (inactive) | 97% (inactive) | 89.7% (inactive) | 120% (inactive) | – | 92.7% (inactive) | 123% (inactive) | 14.8% (inactive) | 26.5% (inactive)
11 | COc1ccccc1/C=C1\COc2ccc(O)c(O)c2C1=O | -13.3% (active) | 57.5% (inactive) | 11.6% (inactive) | 43.7% (inactive) | 15.3% (inactive) | 33.1% (inactive) | 41.6% (inactive) | 14.8% (inactive) | -30.1% (active) | 47.9% (inactive) | 58.5% (inactive) | 71.6% (inactive) | -11% (active) | -68.6% (active) | 35.2% (inactive) | 1.49% (active) | – | 109% (inactive) | 2.74% (active) | -1.1% (active)
12 | CC1(C)C(N)=Nc2cc(OCCCN3Cc4ccc(OCCc5cn(CC(=O)N6CCC(CCN7CCCC7)CC6)nn5)cc4C3)c(OCC3CC3)cc21 | 97.2% (inactive) | 74.2% (inactive) | 93.8% (inactive) | 104% (inactive) | 97.7% (inactive) | 84.5% (inactive) | 103% (inactive) | 98.6% (inactive) | 100% (inactive) | 108% (inactive) | 109% (inactive) | 101% (inactive) | 96.1% (inactive) | 90.8% (inactive) | 100% (inactive) | 103% (inactive) | – | 104% (inactive) | 96.2% (inactive) | 99.9% (inactive)
13 | Cc1ccc(Cl)cc1N1CCN(C(=O)[C@@H]2C[C@@H]2c2ccc(F)cc2)CC1 | 85.4% (inactive) | 72.7% (inactive) | 96.2% (inactive) | 92% (inactive) | 90% (inactive) | 69.1% (inactive) | 80.7% (inactive) | 69.7% (inactive) | 97.6% (inactive) | 103% (inactive) | 91.7% (inactive) | 88.3% (inactive) | 98.9% (inactive) | 70.9% (inactive) | 100% (inactive) | – | 69.1% (inactive) | 87.2% (inactive) | 91.5% (inactive) | 78.5% (inactive)
14 | Cn1cc2c(=O)nc3c(-c4nc5ccccc5[nH]4)n[nH]n3c2n1 | 80.1% (inactive) | 89.7% (inactive) | 93.4% (inactive) | 95.8% (inactive) | 89.6% (inactive) | 67.1% (inactive) | 53.1% (inactive) | 70.6% (inactive) | 72.5% (inactive) | 82.5% (inactive) | 30.4% (inactive) | 95.6% (inactive) | 77.9% (inactive) | 90.8% (inactive) | 120% (inactive) | 98.1% (inactive) | – | 58.7% (inactive) | 6.27% (active) | 47.8% (inactive)
